Activity calls are given as the source filed them. Rule for the calls: active = hit-call score of the fitted dose curve at least 0.9, where 1 is the maximum; inactive = score below 0.9.
Assay: ATG_M_19_CIS: Attagene CIS-FACTORIAL HepG2 Assay for M19 Transcription Factor (Internal Marker) (AID 2282939)
Conditions: HepG2 Attagene CIS-FACTORIAL M19 internal marker reporter; actives raise or lower the signal
Summary of the method: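 HepG2 cells transiently transfected with cis-regulated multiplexed reporter units, dosed 24 h. Reporter mRNA quantified by RT-PCR and capillary electrophoresis; internal background marker fitted bidirectionally versus DMSO.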

Row | Structure (SMILES) | outcome | AC50
1 | c1ccc2c(c1)sc1ccccc12 | inactive | –
2 | Nc1ccc(Cl)cc1 | inactive | –
3 | Nc1ccc2ccccc2c1 | inactive | –
4 | Nc1ccc([N+](=O)[O-])cc1Cl | inactive | –
5 | CCOP(=S)(OCC)SCSCC | inactive | –
6 | CCOP(=S)(S)OCC | inactive | –
7 | OCC(F)(F)OC(F)(F)C(F)(F)OC(F)(F)C(F)(F)OC(F)(F)F | inactive | –
8 | O=C(O)C(F)(F)C(F)(F)C(=O)O | inactive | –
9 | Cc1cc(C)c(C(=O)P(=O)(c2ccccc2)c2ccccc2)c(C)c1 | – | 61.5 µM (active)
10 | CC(C)(C)OOC(C)(C)C | inactive | –
11 | Cn1[nH]nnc1=S | inactive | –
12 | CCOP(=S)(Oc1ccc([N+](=O)[O-])cc1)c1ccccc1 (configuration not stated) | inactive | –
13 | FC(F)(F)C(F)(C(F)(F)F)C(F)(F)C(F)(F)CC1CO1 (configuration not stated) | inactive | –
14 | CCOC(=O)c1ccccc1N | inactive | –
15 | Oc1ccccc1Br | inactive | –
16 | CCOc1ccc(C(C)(C)COCc2cccc(Oc3ccccc3)c2)cc1 | inactive | –
17 | CCCCc1ccccc1 | inactive | –
18 | CC1=C(C(=O)Nc2ccccc2)S(=O)(=O)CCO1 | inactive | –
19 | ClC(Cl)=C(c1ccc(Cl)cc1)c1ccccc1Cl | inactive | –
20 | CCCCC(CC)COC(=O)c1c(Br)c(Br)c(Br)c(Br)c1C(=O)OCC(CC)CCCC (configuration not stated) | inactive | –

Row | Structure (SMILES) | outcome | AC50
21 | OCC(F)(F)OC(F)(F)C(F)(F)OC(F)(F)C(F)(F)OC(F)(F)CO | inactive | –
22 | COP(=O)(O)OC | inactive | –
23 | Clc1ccc(Oc2ccccc2)cc1 | inactive | –
24 | N#Cc1ccc(O)cc1 | inactive | –
25 | O=C(O)C1C(C(=O)O)C2(Cl)C(Cl)=C(Cl)C1(Cl)C2(Cl)Cl (configuration not stated) | inactive | –
26 | CC(O)C#N (configuration not stated) | inactive | –
27 | CCN(CC)c1ccccc1 | inactive | –
28 | CC(C)Nc1ccc(Nc2ccccc2)cc1 | inactive | –
29 | OCC1CO1 (configuration not stated) | inactive | –
30 | CCCCC(CC)COP(=O)(Oc1ccccc1)Oc1ccccc1 (configuration not stated) | inactive | –
31 | CCCCCCCc1ccc(O)cc1 | inactive | –
32 | ClC(Cl)c1ccccc1 | inactive | –
33 | COP(N)(=S)OC | inactive | –
34 | CCCCN(CCCC)N=O | inactive | –
35 | CC(C)(C)N(NC(=O)c1ccc(Cl)cc1)C(=O)c1ccccc1 | inactive | –
36 | c1ccc2c(c1)Nc1ccccc1S2 | inactive | –
37 | O=P(Oc1ccccc1)(Oc1ccccc1)Oc1ccccc1 | inactive | –
38 | CCNc1nc(Cl)nc(NC(C)(C)C)n1 | inactive | –
39 | O=NN1CCCC1 | inactive | –

Assay: ATG_ERE_CIS: Attagene CIS-FACTORIAL HepG2 Assay for Estrogen Response Element (ERE) (AID 2282940)
Conditions: HepG2 ERE cis-reporter, Attagene RNA transcript; actives raise or lower the signal
Summary of the method: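 HepG2 cells transiently transfected with multiplexed cis-element reporter units, measuring endogenous transcription factor activity; ERE reporter mRNA quantified after 24 h exposure by RT-PCR, fluorescent labelling, HpaI digestion and capillary electrophoresis. Bidirectional change versus DMSO.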

Row | Structure (SMILES) | AC50 | outcome
40 | c1ccc2c(c1)sc1ccccc12 | 125 µM (active) | –
41 | Nc1ccc(Cl)cc1 | – | inactive
42 | Nc1ccc2ccccc2c1 | – | inactive
43 | Nc1ccc([N+](=O)[O-])cc1Cl | – | inactive
44 | CCOP(=S)(OCC)SCSCC | 14.9 µM (active) | –
45 | CCOP(=S)(S)OCC | – | inactive
46 | Cc1cc(C)c(C(=O)P(=O)(c2ccccc2)c2ccccc2)c(C)c1 | 8.69 µM (active) | –
47 | CC(C)(C)OOC(C)(C)C | – | inactive
48 | Cn1[nH]nnc1=S | – | inactive
49 | CCOP(=S)(Oc1ccc([N+](=O)[O-])cc1)c1ccccc1 (configuration not stated) | 3.35 µM (active) | –
50 | CCOC(=O)c1ccccc1N | – | inactive
51 | Oc1ccccc1Br | – | inactive
52 | CCCCc1ccccc1 | – | inactive
53 | ClC(Cl)=C(c1ccc(Cl)cc1)c1ccccc1Cl | 4.18 µM (active) | –
54 | CCCCC(CC)COC(=O)c1c(Br)c(Br)c(Br)c(Br)c1C(=O)OCC(CC)CCCC (configuration not stated) | – | inactive
55 | OCC(F)(F)OC(F)(F)C(F)(F)OC(F)(F)C(F)(F)OC(F)(F)CO | 0.506 µM (active) | –
56 | COP(=O)(O)OC | – | inactive
57 | O=C(O)C1C(C(=O)O)C2(Cl)C(Cl)=C(Cl)C1(Cl)C2(Cl)Cl (configuration not stated) | – | inactive
58 | CC(O)C#N (configuration not stated) | – | inactive
59 | CC(C)Nc1ccc(Nc2ccccc2)cc1 | – | inactive
60 | OCC1CO1 (configuration not stated) | – | inactive
61 | CCCCC(CC)COP(=O)(Oc1ccccc1)Oc1ccccc1 (configuration not stated) | 6.77 µM (active) | –
62 | CCCCCCCc1ccc(O)cc1 | 3.89 µM (active) [middle of 4 runs] | –
63 | ClC(Cl)c1ccccc1 | – | inactive
64 | CCCCN(CCCC)N=O | – | inactive
65 | CC(C)(C)N(NC(=O)c1ccc(Cl)cc1)C(=O)c1ccccc1 | – | inactive
66 | c1ccc2c(c1)Nc1ccccc1S2 | 16.2 µM (active) | –
67 | O=P(Oc1ccccc1)(Oc1ccccc1)Oc1ccccc1 | 9.81 µM (active) | –
68 | O=NN1CCCC1 | – | inactive

Assay: ATG_Ets_CIS: Attagene CIS-FACTORIAL HepG2 Assay for human Erythroblast Transformation Specific (ETS) (AID 2282941)
Conditions: HepG2 ETS cis-reporter transcription, actives raise or lower the signal
Summary of the method: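 Endogenous transcription factor activity read as reporter mRNA via RT-PCR and capillary electrophoresis, with gain or loss fitted bidirectionally against DMSO. Human HepG2 liver cells, transiently transfected CIS reporter constructs, 24 h exposure.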

Row | Structure (SMILES) | outcome | AC50
69 | c1ccc2c(c1)sc1ccccc12 | inactive | –
70 | Nc1ccc(Cl)cc1 | inactive | –
71 | Nc1ccc2ccccc2c1 | inactive | –
72 | Nc1ccc([N+](=O)[O-])cc1Cl | inactive | –
73 | CCOP(=S)(OCC)SCSCC | inactive | –
74 | CCOP(=S)(S)OCC | inactive | –
75 | OCC(F)(F)OC(F)(F)C(F)(F)OC(F)(F)C(F)(F)OC(F)(F)F | inactive | –
76 | O=C(O)C(F)(F)C(F)(F)C(=O)O | inactive | –
77 | Cc1cc(C)c(C(=O)P(=O)(c2ccccc2)c2ccccc2)c(C)c1 | inactive | –
78 | CC(C)(C)OOC(C)(C)C | inactive | –
79 | Cn1[nH]nnc1=S | inactive | –
80 | CCOP(=S)(Oc1ccc([N+](=O)[O-])cc1)c1ccccc1 (configuration not stated) | inactive | –
81 | FC(F)(F)C(F)(C(F)(F)F)C(F)(F)C(F)(F)CC1CO1 (configuration not stated) | inactive | –
82 | CCOC(=O)c1ccccc1N | inactive | –
83 | Oc1ccccc1Br | inactive | –
84 | CCOc1ccc(C(C)(C)COCc2cccc(Oc3ccccc3)c2)cc1 | inactive | –
85 | CCCCc1ccccc1 | inactive | –
86 | CC1=C(C(=O)Nc2ccccc2)S(=O)(=O)CCO1 | inactive | –
87 | ClC(Cl)=C(c1ccc(Cl)cc1)c1ccccc1Cl | – | 174 µM (active)
88 | CCCCC(CC)COC(=O)c1c(Br)c(Br)c(Br)c(Br)c1C(=O)OCC(CC)CCCC (configuration not stated) | inactive | –

Row | Structure (SMILES) | outcome | AC50
89 | OCC(F)(F)OC(F)(F)C(F)(F)OC(F)(F)C(F)(F)OC(F)(F)CO | inactive | –
90 | COP(=O)(O)OC | inactive | –
91 | Clc1ccc(Oc2ccccc2)cc1 | inactive | –
92 | N#Cc1ccc(O)cc1 | inactive | –
93 | O=C(O)C1C(C(=O)O)C2(Cl)C(Cl)=C(Cl)C1(Cl)C2(Cl)Cl (configuration not stated) | inactive | –
94 | CC(O)C#N (configuration not stated) | inactive | –
95 | CCN(CC)c1ccccc1 | inactive | –
96 | CC(C)Nc1ccc(Nc2ccccc2)cc1 | inactive | –
97 | OCC1CO1 (configuration not stated) | inactive | –
98 | CCCCC(CC)COP(=O)(Oc1ccccc1)Oc1ccccc1 (configuration not stated) | inactive | –
99 | CCCCCCCc1ccc(O)cc1 | inactive | –
100 | ClC(Cl)c1ccccc1 | inactive | –
101 | COP(N)(=S)OC | inactive | –
102 | CCCCN(CCCC)N=O | inactive | –
103 | CC(C)(C)N(NC(=O)c1ccc(Cl)cc1)C(=O)c1ccccc1 | inactive | –
104 | c1ccc2c(c1)Nc1ccccc1S2 | inactive | –
105 | O=P(Oc1ccccc1)(Oc1ccccc1)Oc1ccccc1 | inactive | –
106 | CCNc1nc(Cl)nc(NC(C)(C)C)n1 | inactive | –
107 | O=NN1CCCC1 | inactive | –

Source: PubChem BioAssay (EPA / NIEHS)
